The text below walks through data of PubChem BioAssay AID1508600 (Functional Genomics Laboratory (NCATS/FGL), 2020).

Out of some 53,000 sequences screened, about 3,700 (7%) were called active. This excerpt belongs to a sample that is enriched for actives. Unmarked numbers belong to inactive results.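 The calls were made as follows: active = gene knockdowns whose robust z-score for IL-1 alpha signal is at least 2 or at most -2, so actives lie on both sides; inactive = the rest.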

A short description of this assay: Components of the Cytosolic LPS Sensing Pathway: Gene Identification via Genome-wide siRNA Screen.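 Also: robust z of the log signal after scaling to non-targeting control siRNA wells of the plate.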 Conditions: RAW264.7 macrophages, IL-1a HTRF, actives lie on both sides, screened at 100 nM (by protocol), cells primed 5 h with Pam3CSK4 first. The procedure, abridged: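 Using IL-1a HTRF as read-out, the screen measured release from RAW264.7 cells after 48h siRNA knockdown (100 nM), 5 h Pam3CSK4 priming and 24 h cytosolic LipidA. Values were expressed relative to negative-control wells as robust z-scores.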
As to GGUACUUCAUCGAUUCAGCTT against Zfp593, the z-score is -0.561. The figure for CCAACACUAUUACUGUAAATT against Arg2 is 0.159; for CGCACAGAGAAUAAGGGAATT against Tcta it is 0.843; for GGACUUUGAAAAAGAUGCATT against Fkbp7 it is 1.21. The same measure for CGGCAAGCCCAAAAAGGUCTT against Dlx3: -2.34 (active); for GGAAUUUCACUAACCUUAGTT against Tert: 1.55; for GGAAGACAUUCACGAUUGUTT against Deptor: -0.0976. The figure for GGAAAUGCUCCUCUAGGAUTT against Ppcs is 0.039; for GGAACAAAGACUUCAAAGATT against Olfr323 it is -0.249. For the sequence GGUGACAGAGAUUUUCGAATT against Tbc1d22a, the z-score was 0.931. The figure for CGCUGCCUAAACAAGAUUATT against Cacna1f is 3.28 (active); for GCCUCAUUAUAAAUCACACTT against Bclaf3 it is 0.752. The same measure for CGCAGUCAAAUUUGAAAGUTT against Car5b: 0.775; for GGAAGGCCAUUUCAACUAATT against Olfr1367: 1.54. In the case of GGAAGUGGCGAGGUUCUAUTT against Folr1, the z-score is 0.782. As for GGGAAACACAAUUUACCUUTT against Elf1, the z-score was 3.18 (active). The same measure for GGCUGGUGCUGAAUAUCUUTT against Bnip5: 0.507; for GCUUUAGUACAGGCCUCUATT against Tent4a: 0.444.

Consider GCAAGGAGGUCCAACUAAGTT against Fzd8, for which the z-score was 0.239. The figure for GCUUAUAAUGCCAUUACUUTT against Rad21 is -0.548; for CGUAGCACUUCUUCUCUUATT against Dync1li2 it is 0.484; for GCGAAGUUACUACAGACGUTT against Slc39a1 it is -0.124. The figure for CCCAAAGUGCUUUACAAUGTT against Aard is 2.1 (active); for GGUGGCAUUAAGGAAAUCATT against Olfr147 it is -0.0185; for GGAAUCAUAUCAGAAACUATT against Pde4b it is -0.475. As for GGAAAGCUAAGGCUGUACUTT against Dnal1, the z-score is -0.103.

Take GCUUCCUACAAUUAAUUCATT against Thap12: the z-score is 0.614.

With GCAAGUGAUGAAUGCUUACTT against Ncln, the z-score is -2.62 (active). The same measure for GUACGGCAACAUGACCCAGTT against Cd74: 0.385; for GGAAUUCCGAAUAUUCCAGTT against Tsen2: 1.51. As for GGUGCUGAUGGGAGAUAGUTT against 1700010H22Rik, the z-score is -0.851. The same measure for GGGAUUGGUUAUUUUACAUTT against Trmt12: -0.578. Turning to CCAUUUACCCAUGCGGCUATT against Creb3l2, the z-score was -1.94. Regarding “GGUUCCUCUCAAAAUUCAATT against Gprc6a”, the z-score was 3.13 (active). The same measure for CCAUAUGGCUUAUCUUAUUTT against Adam5: 0.138; for CCCUCCUAUUAGCGCAUUUTT against Osbpl2: -0.239; for GGAUCAUCUAUACAGCACATT against Tgfb1i1: -1.85. The same measure for CCUGUAAACCAGAUAAGCCTT against Defb1: -0.0772; for GGAUUUUACAUUUCUACACTT against Tmprss15: 2.14 (active). The same measure for GCCACGUUCCCUUGAUCAUTT against Mx2: 1.4; for GGCCUUAGGAAAAAAAAAGTT against Bad: 0.956; for GGGCAUAUUCACGAUCAAUTT against Fut2: 1.43. In the case of GGGCUAUCCUUCUGAAUUUTT against Csnk1d, the z-score was 1.46. The figure for CCUGCUUUGUAUCUCCUCCTT against Csprs is 0.184; for GCAACAUUGGAUGUACUCATT against Hdac10 it is -2.63 (active). The same measure for GGGAUAUCUAAUCAAAACCTT against St8sia5: -0.131; for GGAGAACCAGAUCCUGAUCTT against Mypop: 0.511; for GGCAGUUAACACUUAAUGATT against Foxp2: 0.609.

On to GCUGACUCUUAGAUAAAUATT against Seh1l, for which the z-score was -0.81. The figure for GGCGACAUAUUUUUCAAACTT against Fmn1 is -0.506; for GGGUUCAGAGGUCAUCAACTT against Lin37 it is -1.95; for GGCCCAAGAGAACAUCAAATT against Speer2 it is -2.16 (active). Regarding GGGAAACUCGAGAUGUGCATT against Ankmy2, the z-score is 0.944. The figure for GGUCUUGUGCAUAAAACAGTT against Ece2 is -1.06; for GGAAGAGGGCAAAAAUGGCTT against Sgms2 it is -0.441; for GGCAGAAACCCUUCUAUGUTT against Bmp8a it is -1.55. Take GUAAUUCACAGCCUCUCCGTT against Pitx3: the z-score is 1.03. On to GGGAUCAGAAAAGUUAACATT against Acaca, for which the z-score was 0.785. The same measure for GGUGUCAUUCAACUUGCAUTT against Rnase10: -2.55 (active); for GGAGCAGAUACCCUAGCCUTT against Mtx1: 0.698. For CCACCUAUUACAUGAUCUUTT against Rnf32, the z-score was -0.23. The same measure for GGAUUUGGAUUUGGAUUUUTT against Tsc22d3: 0.387; for GGUUCUCCAAACUCUGCCATT against Arhgap1: 2.29 (active); for GGCAUCUAUACCAGUAAUATT against Mllt6: -0.562. GCCUAAGUUCUAGCAAAAUTT against Spata31d1d: the z-score was 0.514. The figure for GCCGGCUGUAUUCAGUACGTT against Hoxc9 is 3.06 (active); for GGGACAUGUUUUGAUAAAGTT against Yy1 it is -0.591.

GGAGGUGGUGCUUAAAGGUTT against Rnf122: the z-score is 0.41. Take GGAGGGCAUCCUCUUCAAATT against Drc3: the z-score was 0.312. The figure for GGAAAUAUUGAUGCUGCUGTT against Ttc39a is 1.09; for GGCCCAAGGAAUAAUCAAGTT against Satb2 it is 2.48 (active). Consider GGACCUGAAUAAGACUAUUTT against Lgmn, for which the z-score is -0.429. The figure for GGAUAUCAUCAUGUCUUUCTT against Otop1 is 1.29; for GGGCAAUUCUAUCAAAGAGTT against Gps1 it is -2.14 (active); for GGAUGAAAUUGUGUUAUCUTT against Snrk it is -0.371. As for CCCUCACAAUGAUCGAUUUTT against Tkt, the z-score was -0.885. The same measure for GGCCUGUUUUGUACUUUUATT against Polr3gl: 0.149; for GGCCAACACUAACACAGACTT against Tmem268: -0.357; for GCCAUCCUUCCAUUUAAGATT against Wdyhv1: -0.478. As for GGCUUACUUCAUUUCAGUUTT against Zfp526, the z-score is 0.0808. The same measure for GGGAAGUGACCAUCAAGAATT against Slc8a3: 2.56 (active); for GCAGCCAAAUUCAUCCUCATT against Tspan33: -0.552. The figure for GCCAAUUAAUGAUUGCUUUTT against Zfp322a is 0.945; for GGUCACAGUUGGCAAAGAUTT against Myh11 it is -0.521; for GACCCGCUGCUGCUCAAAUTT against Cdc42ep5 it is -0.178.

As to CGUGUUGGAGUACAAUGAGTT against Imp3, the z-score was -0.927. Regarding GGGACGACUCUUUCUUAUGTT against Olfr1264, the z-score was 0.822. The figure for CCCGGAUGAUGGAGAUAUUTT against Mnd1 is -1; for GGCAUGUAAUGAAUUCACATT against Pbx3 it is -2.14 (active).

Regarding GGACAAUUGAAUACCUAGATT against Hadha, the z-score was 0.151.

Take GCUCCUACGUGUCAGCCUUTT against Skor1: the z-score is -0.815. The figure for GGUAAUUAAAACCAUGGAGTT against Rex1bd is -0.0412; for GCUUCACUCUCUUCUUUGCTT against Olfr1463 it is -3.05 (active); for GGGCUACAGCAUGUAUGAGTT against Zc3h4 it is 0.814. On to GGUAUUAGCAAUUUUCUGGTT against Olfr619, for which the z-score is -0.681. Turning to CCAUAAGCGAAAUGCCUUCTT against Areg, the z-score was 0.201. The figure for CCAACCAGACUUAUUUAAUTT against Zfp37 is 1.61; for GGAACUUGUACAAAUAGGATT against Lpcat1 it is 0.587. Consider GGCUGGUUUAUUUGUGGACTT against Cemip2, for which the z-score is 0.574. For the sequence GGAGAUAAAUGUGUAGACCTT against Matn3, the z-score was 0.915.

For the sequence CCCAGAUGGAUUUUUGCAUTT against Gm10413, the z-score is 0.102. Consider GGAAGGAACUCAAGAAGACTT against Ifrd1, for which the z-score was 2.13 (active).

For the sequence GGGUUGACCACUAUUUCUGTT against Olfr1338, the z-score is -1.06. The same measure for “GGCUAUACCCUGAAAUAUUTT against Slitrk4”: -0.00892; for GGUUCACGGGUUCUAAGAUTT against Eif1b: 2.35 (active); for GGAUGGAGACCUCUCCUUUTT against Guca2a: 1.36. The same measure for GGGUGGUUAGAACAGCCACTT against Prss16: -1.21.
